From PMC7862700, “An all-to-all approach to the identification of sequence-specific readers for epigenetic DNA modifications on cytosine”

Experiments:
Test in all cases: DAPPL (digital affinity profiling via proximity ligation, sequencing); 10 mM Tris-HCl pH 7.5, 50 mM NaCl, 1 mM DTT, 4% glycerol, room temperature, 30 min; GST-TFs on glutathione beads, 16-mer random dsDNA library, 0.1% formaldehyde crosslink after washing; high values mean tight binding
Settings in all cases: protein: recombinant; tags: N-terminal GST; dsDNA, one strand shown
ELF4 = ELF4 (Homo sapiens, UniProt Q99607 1-663)
Chain of ELF4 (Q99607 whole entry, the tested form may be a part): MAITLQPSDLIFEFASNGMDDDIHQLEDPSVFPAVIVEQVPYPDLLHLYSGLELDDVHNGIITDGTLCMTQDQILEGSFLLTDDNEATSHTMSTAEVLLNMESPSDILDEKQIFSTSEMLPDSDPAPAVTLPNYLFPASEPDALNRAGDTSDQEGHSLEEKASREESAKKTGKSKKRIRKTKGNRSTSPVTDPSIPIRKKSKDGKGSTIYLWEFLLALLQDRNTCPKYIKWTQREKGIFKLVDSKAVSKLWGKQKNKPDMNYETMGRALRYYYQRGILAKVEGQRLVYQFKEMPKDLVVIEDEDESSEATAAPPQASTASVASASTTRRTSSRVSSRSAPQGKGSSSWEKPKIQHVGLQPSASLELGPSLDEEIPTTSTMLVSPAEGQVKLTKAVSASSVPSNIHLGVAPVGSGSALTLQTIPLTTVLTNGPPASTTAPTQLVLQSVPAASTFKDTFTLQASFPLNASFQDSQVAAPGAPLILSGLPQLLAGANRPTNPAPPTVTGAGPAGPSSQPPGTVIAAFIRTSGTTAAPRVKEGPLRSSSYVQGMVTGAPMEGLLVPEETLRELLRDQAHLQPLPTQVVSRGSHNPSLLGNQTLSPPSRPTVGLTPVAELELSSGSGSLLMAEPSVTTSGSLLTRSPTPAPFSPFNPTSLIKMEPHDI
Outline: (§1)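 Binding signal is defined as a hexamer's read frequency for one factor over its frequency for the tag-only sample. To obtain reads, GST-fused human transcription factors were expressed in yeast, captured on glutathione beads, barcoded with DNA and pooled with that sample. Pools met 200 nmole of a 16-mer random double-stranded DNA library in Tris/NaCl/DTT/glycerol buffer for 30 min at room temperature before washing, 0.1% formaldehyde crosslinking, proximity ligation (BsaI/T4 ligase, 1 h, 37 °C), PCR and Illumina NextSeq500 sequencing.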

ETV2 = target: T1, ETV2 (Homo sapiens, UniProt O00321 1-342)
T1 sequence: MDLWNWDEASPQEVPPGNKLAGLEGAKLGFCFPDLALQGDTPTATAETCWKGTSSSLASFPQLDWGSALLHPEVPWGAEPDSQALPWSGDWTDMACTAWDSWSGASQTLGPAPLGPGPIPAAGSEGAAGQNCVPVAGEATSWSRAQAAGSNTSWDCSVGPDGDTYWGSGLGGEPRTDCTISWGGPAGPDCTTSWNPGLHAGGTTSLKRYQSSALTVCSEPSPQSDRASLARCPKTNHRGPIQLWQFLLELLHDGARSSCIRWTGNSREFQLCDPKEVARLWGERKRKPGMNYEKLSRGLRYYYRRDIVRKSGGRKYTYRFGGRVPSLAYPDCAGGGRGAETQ
Outline: as §1

ELF3 = target: T2, ELF3 (Homo sapiens, UniProt P78545 1-371)
T2 sequence: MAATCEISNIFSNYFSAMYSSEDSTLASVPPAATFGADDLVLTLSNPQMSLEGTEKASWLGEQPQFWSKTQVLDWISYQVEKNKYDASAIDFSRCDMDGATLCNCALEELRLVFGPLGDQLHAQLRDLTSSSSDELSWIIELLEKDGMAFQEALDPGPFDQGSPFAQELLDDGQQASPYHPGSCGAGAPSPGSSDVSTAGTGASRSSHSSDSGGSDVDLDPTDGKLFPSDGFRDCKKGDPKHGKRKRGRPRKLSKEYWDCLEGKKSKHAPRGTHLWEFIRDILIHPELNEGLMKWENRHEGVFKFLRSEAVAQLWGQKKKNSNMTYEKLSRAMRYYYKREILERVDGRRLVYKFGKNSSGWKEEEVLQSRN
Outline: as §1

ETV1 = ETV1 (Homo sapiens, UniProt P50549 1-477)
Chain of ETV1 (P50549 whole entry): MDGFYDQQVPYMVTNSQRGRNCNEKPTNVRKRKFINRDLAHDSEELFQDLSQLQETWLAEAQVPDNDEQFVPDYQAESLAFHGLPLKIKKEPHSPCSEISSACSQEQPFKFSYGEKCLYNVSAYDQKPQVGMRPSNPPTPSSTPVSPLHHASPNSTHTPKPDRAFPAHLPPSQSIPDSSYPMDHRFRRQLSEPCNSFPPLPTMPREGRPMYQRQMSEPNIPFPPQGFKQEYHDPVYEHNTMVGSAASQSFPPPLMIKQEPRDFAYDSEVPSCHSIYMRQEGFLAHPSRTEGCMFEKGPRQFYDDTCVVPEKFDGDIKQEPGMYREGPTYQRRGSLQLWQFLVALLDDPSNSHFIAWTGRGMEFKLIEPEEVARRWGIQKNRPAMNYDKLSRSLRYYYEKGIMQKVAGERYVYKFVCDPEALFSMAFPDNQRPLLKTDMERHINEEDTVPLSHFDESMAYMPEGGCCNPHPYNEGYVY
Outline: as §1

ERF = target: T3, ERF (Homo sapiens, UniProt P50548 1-548)
T3 sequence: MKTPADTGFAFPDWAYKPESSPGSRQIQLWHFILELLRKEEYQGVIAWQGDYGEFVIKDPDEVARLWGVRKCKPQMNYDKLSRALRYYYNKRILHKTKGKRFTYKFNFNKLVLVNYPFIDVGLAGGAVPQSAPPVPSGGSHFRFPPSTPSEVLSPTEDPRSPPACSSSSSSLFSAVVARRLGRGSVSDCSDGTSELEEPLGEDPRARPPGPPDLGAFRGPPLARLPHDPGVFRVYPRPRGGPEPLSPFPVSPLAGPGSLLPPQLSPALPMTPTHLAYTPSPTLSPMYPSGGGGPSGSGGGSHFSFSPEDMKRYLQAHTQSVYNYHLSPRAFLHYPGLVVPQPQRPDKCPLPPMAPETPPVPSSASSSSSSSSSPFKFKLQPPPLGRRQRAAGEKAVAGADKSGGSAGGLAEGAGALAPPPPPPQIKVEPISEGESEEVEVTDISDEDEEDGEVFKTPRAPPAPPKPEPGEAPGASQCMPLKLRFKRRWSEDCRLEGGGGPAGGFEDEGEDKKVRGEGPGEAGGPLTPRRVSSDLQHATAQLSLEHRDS
Outline: as §1

ETV3L = target: T4, ETV3L (Homo sapiens, UniProt Q6ZN32 1-361)
T4 sequence: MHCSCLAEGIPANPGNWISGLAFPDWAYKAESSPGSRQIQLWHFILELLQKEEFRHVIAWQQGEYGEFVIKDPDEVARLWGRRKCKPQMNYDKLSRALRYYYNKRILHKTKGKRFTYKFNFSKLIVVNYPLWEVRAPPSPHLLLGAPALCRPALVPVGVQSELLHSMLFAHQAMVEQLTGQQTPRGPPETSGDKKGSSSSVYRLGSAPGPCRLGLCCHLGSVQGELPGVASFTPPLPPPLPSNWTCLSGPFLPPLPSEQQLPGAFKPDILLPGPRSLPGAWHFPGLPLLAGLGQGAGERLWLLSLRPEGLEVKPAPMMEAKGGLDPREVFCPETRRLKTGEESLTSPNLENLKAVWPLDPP
Outline: as §1

ETS2 = target: T5, ETS2 (Homo sapiens, UniProt P15036 1-469)
T5 sequence: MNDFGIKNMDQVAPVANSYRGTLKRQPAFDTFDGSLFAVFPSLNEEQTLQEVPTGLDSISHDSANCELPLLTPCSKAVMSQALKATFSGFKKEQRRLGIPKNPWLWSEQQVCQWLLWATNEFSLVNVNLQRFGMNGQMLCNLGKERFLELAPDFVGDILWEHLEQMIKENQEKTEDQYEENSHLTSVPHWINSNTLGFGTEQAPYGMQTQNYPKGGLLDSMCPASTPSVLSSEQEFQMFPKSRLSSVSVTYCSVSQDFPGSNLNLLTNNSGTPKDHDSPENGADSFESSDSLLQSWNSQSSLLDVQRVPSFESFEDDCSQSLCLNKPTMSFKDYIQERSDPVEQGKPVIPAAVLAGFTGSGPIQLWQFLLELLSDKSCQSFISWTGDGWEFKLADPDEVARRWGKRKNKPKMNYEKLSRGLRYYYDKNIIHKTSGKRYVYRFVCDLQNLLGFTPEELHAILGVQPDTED
Outline: as §1

ETV7 = target: T6, ETV7 (Homo sapiens, UniProt Q9Y603 1-341)
T6 sequence: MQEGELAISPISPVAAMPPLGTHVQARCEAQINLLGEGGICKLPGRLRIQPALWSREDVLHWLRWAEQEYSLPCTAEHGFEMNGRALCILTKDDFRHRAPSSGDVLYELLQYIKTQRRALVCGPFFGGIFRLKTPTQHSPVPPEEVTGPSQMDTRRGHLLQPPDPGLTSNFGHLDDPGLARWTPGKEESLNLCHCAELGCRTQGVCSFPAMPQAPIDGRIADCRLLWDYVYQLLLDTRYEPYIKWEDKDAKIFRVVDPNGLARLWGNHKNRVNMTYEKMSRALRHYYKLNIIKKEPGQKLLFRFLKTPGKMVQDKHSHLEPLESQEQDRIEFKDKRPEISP
Outline: as §1

ETV3 = target: T7, ETV3 (Homo sapiens, UniProt P41162-2 1-143)
T7 sequence: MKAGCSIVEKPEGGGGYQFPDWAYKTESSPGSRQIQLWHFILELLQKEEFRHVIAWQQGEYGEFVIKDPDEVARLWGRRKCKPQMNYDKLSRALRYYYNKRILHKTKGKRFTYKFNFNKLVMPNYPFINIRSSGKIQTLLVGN
Outline: as §1

ETV6 = ETV6 (Homo sapiens, UniProt P41212 1-452)
Chain of ETV6 (P41212 whole entry): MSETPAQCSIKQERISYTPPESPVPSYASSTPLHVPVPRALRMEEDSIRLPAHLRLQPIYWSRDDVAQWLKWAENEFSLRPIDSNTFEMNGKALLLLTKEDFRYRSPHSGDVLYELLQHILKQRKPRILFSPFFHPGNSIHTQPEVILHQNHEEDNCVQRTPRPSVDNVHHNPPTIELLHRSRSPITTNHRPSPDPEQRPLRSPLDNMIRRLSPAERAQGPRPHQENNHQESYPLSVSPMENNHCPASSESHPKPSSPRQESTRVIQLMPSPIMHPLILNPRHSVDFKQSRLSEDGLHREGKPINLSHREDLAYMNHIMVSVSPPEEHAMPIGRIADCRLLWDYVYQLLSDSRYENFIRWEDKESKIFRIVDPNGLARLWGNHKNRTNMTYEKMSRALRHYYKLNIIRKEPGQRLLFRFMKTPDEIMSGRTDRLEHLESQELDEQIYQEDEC
Outline: as §1

Sequence: CATGAC
- binding signal (ELF4): 1.28 fold enrichment (6-mer frequency, TF over GST control)
- binding signal (ETV2): 1.3 fold enrichment (6-mer frequency, TF over GST control)
- binding signal (ELF3): 1.15 fold enrichment (6-mer frequency, TF over GST control)
- binding signal (ETV1): 1.13 fold enrichment (6-mer frequency, TF over GST control)
- binding signal (ERF): 1.18 fold enrichment (6-mer frequency, TF over GST control)
- binding signal (ETV3L): 1.13 fold enrichment (6-mer frequency, TF over GST control)
- binding signal (ETS2): 1.2 fold enrichment (6-mer frequency, TF over GST control)
- binding signal (ETV7): 1.11 fold enrichment (6-mer frequency, TF over GST control)
- binding signal (ETV3): 1.13 fold enrichment (6-mer frequency, TF over GST control)
- binding signal (ETV6): 1.18 fold enrichment (6-mer frequency, TF over GST control)
